Reference: PubChem BioAssay (Tox21)
Results filed as inconclusive are left out. Activity calls are given as the source filed them. Unless noted, calls follow the shape of the dose curve; as a rule, active = well fitted curve in the direction sought with a large enough effect in the repeat runs; inconclusive = weak or mixed curves; inactive = no such curve, though single readings can be large; an effect the other way counts as inactive or inconclusive.

How the values were obtained:
[1] = qHTS assay to identify small molecule antagonists of the estrogen related receptor (ERR) signaling pathway - cell viability counter screen (AID 1224818); also: series mostly up to about 46 µM
Method in brief: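 Compounds dissolved in DMSO were applied to ERR cells seeded at 2,000 per well 6 h earlier. Cell viability followed 17.5 h later via 30-min CellTiter-Fluor fluorescence.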

[2] = qHTS assay to identify small molecule antagonists of the estrogen related receptor signaling pathway with the pleiotropic PPARgamma coactivator (PGC) cell viability counter screen (AID 1224822; also: series mostly up to about 46 µM)
Method in brief: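 Counter screen for cell viability: PGC/ERR cells, 6 h pre-incubation after plating, 17.5 h compound exposure at 37 C, fluorescence from CellTiter-Fluor after 30 min.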

[3] = system: estrogen-related receptor alpha (ERRalpha) with PGC-1alpha coactivator, human; assay: qHTS assay to identify small molecule antagonists of the estrogen related receptor signaling pathway with the pleiotropic PPARgamma coactivator (PGC) (AID 1224821; calls by dose curve;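 also: series mostly up to about 46 µM; lower luminescence signal means antagonism of PGC/ERR signalling; nearly all actives have a fitted effect of over 50% in size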)
Method in brief: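 PGC/ERR reporter cells; 6 h pre-incubation 37 C/5% CO2; pin-tool compound in DMSO, 18 h 37 C; One-Glo added, 30 min RT; luminescence read. qHTS antagonist mode.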

[4] = qHTS assay to identify small molecule agonists of the estrogen related receptor signaling pathway with the pleiotropic PPARgamma coactivator (PGC) (AID 1224823)
Method in brief: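 Luminescence readout (One-Glo, 30 min RT) from PGC/ERR cell line treated 18 h at 37 C with pin-tool-delivered DMSO compound solutions; cells plated 6 h before dosing. Quantitative HTS format.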

[5] = qHTS assay for small molecule agonists of the p53 signaling pathway (AID 651631; calls by dose curve; also: nearly all actives have a fitted effect of over 15% in size)
Method in brief: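 We treat p53RE-bla HCT-116 cells with compounds for 16 h at 37 °C, add LiveBLAzer B/G FRET substrate for 2 h at room temperature, and measure fluorescence intensity.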

[6] = qHTS assay for small molecules that induce genotoxicity in human embryonic kidney cells expressing luciferase-tagged ATAD5 (AID 651632); also: nearly all actives have a fitted effect of over 15% in size
Method in brief: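 Concentration-response screen for ATAD5 upregulation in HEK293T luciferase reporter cells; 16 hr treatment at 37C, then luminescence after 30 min with Amplite at room temperature.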

[7] = qHTS assay for small molecule agonists of the p53 signaling pathway - cell viability (AID 651633; calls by dose curve;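 also: p53RE-bla HCT reporter cells with a stable beta-lactamase p53 reporter; series mostly up to about 83 µM; nearly all actives have a fitted effect of over 30% in size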)
Method in brief: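 p53RE-bla cells were treated with compound for 16 hours at 37 C. Cytotoxicity was then measured as CellTiter-Glo luminescence after 30 min at room temperature.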

[8] = qHTS assay for small molecules that induce genotoxicity in human embryonic kidney cells expressing luciferase-tagged ATAD5 - cell viability (AID 651634; calls by dose curve; also: nearly all actives have a fitted effect of over 25% in size)
Method in brief: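 15.5 hr compound or vehicle exposure of HEK293T cells expressing luciferase-tagged ATAD5 at 37C; live-cell protease activity is read by fluorescence after 30 min of CellTiter-Fluor.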

[9] = qHTS assay for small molecule disruptors of the mitochondrial membrane potential - cell viability (AID 720634; calls by dose curve;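 also: human HepG2 liver cancer cells; series mostly up to about 83 µM; nearly all actives have a fitted effect of over 20% in size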)
Method in brief: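 In this qHTS format, HepG2 cells plated overnight were pinned with compound, incubated 1 hr, and assayed for ATP luminescence with CellTiter-Glo after m-MPI dye addition.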

[10] = qHTS assay for small molecule disruptors of the mitochondrial membrane potential (AID 720635)
Method in brief: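 HepG2 cells exposed to compound 1 hr at 37C, then Mito-MPS dye 30 min. Ratio read of aggregate (540/590 nm) versus monomer (490/535 nm) fluorescence.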

[11] = qHTS assay to test for compound auto fluorescence at 590 nm (red) in HepG2 cells (AID 720674)
Method in brief: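 HepG2 cells, 2,000 per well in MEM with 10% FBS, attached overnight at 37 C, then got 23 nL compound or DMSO. After 1 hr at 37 C, 5% CO2, red fluorescence was read at 540/590 nm against Rose Bengal sodium as reference.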

[12] = qHTS assay to test for compound auto fluorescence at 535 nm (green) in HepG2 cells (AID 720675)
[13] = qHTS assay to test for compound auto fluorescence at 460 nm (blue) in HEK293 cells (AID 720678)
Method in brief: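 HEK293 cells (2,000 per well, medium with 10% dialyzed FBS) attached for 4-5 hr at 37C, then received compound and stood overnight at 37C, 5% CO2. Blue fluorescence was read at Ex/Em 405/460 nm and expressed relative to triamterene.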

[14] = qHTS assay to test for compound auto fluorescence at 590 nm (red) in HEK293 cells (AID 720679)
Method in brief: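 HEK293 cells (2,000/well, medium with 10% dialyzed FBS) attached for 4-5 hr at 37C, received 23 nL compound and were incubated overnight at 37C, 5% CO2. Red fluorescence was then read at 540/590nm Ex/Em, referenced to Rose Bengal sodium.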

[15] = qHTS assay to test for compound auto fluorescence at 460 nm (blue) in HEK293 cell free culture (AID 720681)
Method in brief: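 Compounds were added to cell-free DMEM with 10% FBS and fluorescence read directly. The blue channel used 405 nm excitation and 460 nm emission, with triamterene as the reference fluorophore.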

[16] = qHTS assay to test for compound auto fluorescence at 535 nm (green) in HEK293 cell free culture (AID 720682)
Method in brief: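 Green-channel intensity (Ex/Em 485/535 nm) was recorded from compound-treated wells containing only DMEM with 10% FBS. Fluorescein provided the equivalency standard.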

[17] = qHTS assay to test for compound auto fluorescence at 590 nm (red) in HepG2 cell free culture (AID 720684)
Method in brief: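 Rose Bengal sodium served as the reference for red signal. Test compounds were dispensed into serum-containing MEM (10% FBS) without cells, and plates were read at 540/590 nm.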

[18] = qHTS assay to test for compound auto fluorescence at 460 nm (blue) in HepG2 cell free culture (AID 720685)
Method in brief: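 Cell-free plates of MEM plus 10% FBS received 23 nL compound or DMSO vehicle; blue-channel (405/460 nm) intensity scored against triamterene as reference fluorophore.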

[19] = qHTS assay to test for compound auto fluorescence at 535 nm (green) in HepG2 cell free culture (AID 720686)
[20] = qHTS assay to test for compound auto fluorescence at 460 nm (blue) in HepG2 cells (AID 720687)
Method in brief: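 HepG2 cells in MEM with 10% FBS, attached overnight at 37 C, were exposed to compound or DMSO for 1 hr at 37 C, 5% CO2. Blue fluorescence was read at 405/460 nm, with triamterene as reference fluorophore.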

[21] = target: Glucocorticoid receptor (Homo sapiens) (UniProt P04150); assay: qHTS assay to identify small molecule agonists of the glucocorticoid receptor (GR) signaling pathway (AID 720691; active = well fitted activation curve with a large enough effect in the signal ratio in the repeat runs, not every such curve was filed as active; the % refers to the signal ratio)
Glucocorticoid receptor (Homo sapiens), sequence (P04150 whole entry, looked up): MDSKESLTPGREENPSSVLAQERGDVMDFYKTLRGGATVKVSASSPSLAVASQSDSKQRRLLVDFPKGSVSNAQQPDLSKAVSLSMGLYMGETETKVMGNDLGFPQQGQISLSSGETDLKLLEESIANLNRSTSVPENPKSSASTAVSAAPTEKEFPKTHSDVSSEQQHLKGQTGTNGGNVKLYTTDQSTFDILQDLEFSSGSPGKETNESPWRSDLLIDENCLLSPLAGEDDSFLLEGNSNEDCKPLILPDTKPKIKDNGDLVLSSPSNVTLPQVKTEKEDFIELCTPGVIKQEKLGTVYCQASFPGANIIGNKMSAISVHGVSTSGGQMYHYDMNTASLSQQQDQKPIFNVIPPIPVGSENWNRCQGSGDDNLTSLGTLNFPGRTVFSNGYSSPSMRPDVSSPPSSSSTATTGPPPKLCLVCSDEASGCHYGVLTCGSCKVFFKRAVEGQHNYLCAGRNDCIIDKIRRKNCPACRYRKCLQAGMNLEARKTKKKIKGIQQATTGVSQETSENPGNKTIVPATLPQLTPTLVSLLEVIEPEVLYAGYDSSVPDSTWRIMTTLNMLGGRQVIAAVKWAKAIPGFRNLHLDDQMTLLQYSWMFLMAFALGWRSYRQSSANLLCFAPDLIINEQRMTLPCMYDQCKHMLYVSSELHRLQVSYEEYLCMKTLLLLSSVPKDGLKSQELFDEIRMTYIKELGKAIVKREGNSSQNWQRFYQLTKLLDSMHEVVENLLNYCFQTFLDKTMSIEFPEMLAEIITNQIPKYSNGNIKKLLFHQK
Method in brief: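 Measures GR pathway activation through a GRE-beta-lactamase reporter stably integrated in HeLa cells, with 18 h compound treatment at 37 C and fluorescence detection using a FRET substrate.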

[22] = target: Glucocorticoid receptor (Homo sapiens) (UniProt P04150); assay: qHTS assay to identify small molecule antagonists of the glucocorticoid receptor (GR) signaling pathway (AID 720692; active = well fitted inhibition curve with a large enough effect in the signal ratio in the repeat runs, not every such curve was filed as active; the % refers to the signal ratio)
Method in brief: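 Tox21 10K library screened in concentration-response for blockade of dexamethasone (5 nM final)-induced GRE-bla reporter activity in HeLa cells; 18 h treatment, fluorescence read.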

[23] = qHTS assay to identify small molecule antagonists of the glucocorticoid receptor (GR) signaling pathway - cell viability counter screen (AID 720693); also: nearly all actives have a fitted effect of over 55% in size
[24] = qHTS assay for identifying genotoxic compounds that show differential cytotoxicity against isogenic chicken DT40 cell lines with known DNA damage response pathways - wild type cell line (AID 743012); also: nearly all actives have a fitted effect of over 60% in size
Method in brief: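 Endpoint: CellTiter-Glo luminescence, 30 min RT. Cells: wild type DT40, 300/well. Exposure: compounds in DMSO, 40 h, 37 C/5% CO2, after ~0.5 h pre-incubation.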

[25] = qHTS assay for identifying genotoxic compounds that show differential cytotoxicity against isogenic chicken DT40 cell lines with known DNA damage response pathways - Rev3 mutant cell line (AID 743014); also: nearly all actives have a fitted effect of over 55% in size
[26] = qHTS assay for identifying genotoxic compounds that show differential cytotoxicity against isogenic chicken DT40 cell lines with known DNA damage response pathways - Rad54/Ku70 mutant cell line (AID 743015); also: nearly all actives have a fitted effect of over 60% in size
[27] = qHTS assay to identify small molecule antagonists of the androgen receptor (AR) signaling pathway - cell viability counter screen (AID 743033; also: nearly all actives have a fitted effect of over 45% in size)
[28] = qHTS assay to identify small molecule antagonists of the androgen receptor (AR) signaling pathway using the MDA cell line - cell viability counter screen (AID 743041; also: nearly all actives have a fitted effect of over 45% in size)
Method in brief: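 Cytotoxicity counter screen: MDA-kb2 AR-luc cells, compound + R1881, 16 h, 37C, 0% CO2; CellTiter-Fluor added at 15.5 h, fluorescence read after 30 min.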

[29] = qHTS assay to identify small molecule antagonists of the thyroid receptor (TR) signaling pathway - cell viability counter screen (AID 743064); also: nearly all actives have a fitted effect of over 50% in size
Method in brief: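 In rat pituitary GH3.TRE-Luc reporter cells co-exposed to compound and 1 nM T3 for 23.5 h, cytotoxicity was assessed with CellTiter-Fluor in the same wells, read by fluorescence.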

[30] = qHTS assay to identify small molecule antagonists of the thyroid receptor (TR) signaling pathway (AID 743065); also: series mostly up to about 70 µM; nearly all actives have a fitted effect of over 55% in size
Method in brief: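 GH3.TRE-Luc rat pituitary cells (two TREs driving luciferase) were dosed with compound, then stimulated with 1 nM T3 (final) for 23.5 h at 37 C. ONE-Glo luminescence was the read-out, with CellTiter-Fluor fluorescence as the cytotoxicity counter-screen.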

[31] = system: thyroid hormone receptor (rat, GH3 cells); assay: qHTS assay to identify small molecule agonists of the thyroid receptor (TR) signaling pathway (AID 743066; calls by dose curve)
[32] = qHTS assay to identify small molecule antagonists of the estrogen receptor alpha (ER-alpha) signaling pathway - cell viability counter screen (AID 743074; calls by dose curve;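 also: HEK293 cells carrying ER-alpha-UAS-bla reporter stimulated with 17beta-estradiol; nearly all actives have a fitted effect of over 45% in size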)
[33] = qHTS assay to identify small molecule antagonists of the estrogen receptor alpha (ER-alpha) signaling pathway using the BG1 cell line - cell viability counter screen (AID 743081);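 also: compound given together with 17beta-estradiol as the ER stimulus; series mostly up to about 70 µM; nearly all actives have a fitted effect of over 45% in size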
[34] = qHTS assay to identify small molecule that activate the aryl hydrocarbon receptor (AhR) signaling pathway - cell viability counter screen (AID 743086)
Method in brief: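 HepG2-AhR-luc (HG2L7.5c1) cells, 4000/well, treated 24 h at 37 C with compound; viability measured as CellTiter-Fluor fluorescence after 30 min in the same wells as the luciferase read.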

[35] = qHTS assay to identify small molecule antagonists of the estrogen related receptor (ERR) signaling pathway from Tox21 library - cell viability counter screen (AID 1224834); also: nearly all actives have a fitted effect of over 30% in size
Method in brief: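 Seeded ERR cells were rested 6 h at 37 C/5% CO2 before compounds, positive and negative controls or DMSO were added. Incubation continued for 17.5 h, and viability was then quantified by CellTiter-Fluor fluorescence.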

[36] = qHTS assay to identify small molecule antagonists of the estrogen related receptor signaling pathway with the pleiotropic PPARgamma coactivator (PGC) from Tox21 10K library - cell viability counter screen (AID 1224840; active = well fitted cell-killing curve with a large enough effect in the repeat runs, not every such curve was filed as active; also: nearly all actives have a fitted effect of over 40% in size)
Method in brief: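 Seeded PGC/ERR cells (2,000/well, 6 h, 37 C/5% CO2) get compound by pin tool; 17.5 h incubation at 37 C; CellTiter-Fluor added, 30 min, fluorescence measured.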

[37] = qHTS assay to identify small molecule agonists of the estrogen related receptor signaling pathway with the pleiotropic PPARgamma coactivator (PGC) from Tox21 10K library (AID 1224842); also: nearly all actives have a fitted effect of over 15% in size
Method in brief: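 PGC/ERR reporter cell line, 2,000 cells per well, incubated 6 h at 37 C before 23 nL compound in DMSO was added. After 18 h at 37 C, One-Glo luminescence read following 30 min at room temperature.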

[38] = qHTS assay to identify small molecule antagonists of the estrogen related receptor (ERR) signaling pathway from Tox21 library (AID 1224848); also: nearly all actives have a fitted effect of over 50% in size
Method in brief: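 Compounds dissolved in DMSO are pin-transferred onto ERR reporter cells (2,000 per well) that have settled for 6 h at 37 C. Plates then incubate 18 h at 37 C before ONE-Glo luciferase reagent and a luminescence read 30 min later.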

[39] = qHTS assay to identify small molecule antagonists of the estrogen receptor alpha (ER-alpha) signaling pathway using the BG1 cell line in the presence of 0.1 nM 17-beta-estradiol - cell viability counter screen (AID 1259241); also: nearly all actives have a fitted effect of over 40% in size
Method in brief: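 Estradiol-stimulated (0.1 nM) VM7Luc4E2 cells exposed to compounds 22 hr; viability measured by fluorescence of cleaved CellTiter-Fluor substrate after 30 min.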

[40] = qHTS assay to identify small molecule antagonists of the androgen receptor (AR) signaling pathway using the MDA cell line in the presence of 0.5 nM R1881 - cell viability counter screen (AID 1259242); also: nearly all actives have a fitted effect of over 45% in size
Method in brief: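 Concentration-response screen of compounds for toxicity in MDA-kb2 reporter cells: 16 hr at 37C with 0.5 nM R1881, endpoint live-cell protease fluorescence measured in the reporter wells.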

[41] = target: Nuclear receptor subfamily 1 group I member 2 (Homo sapiens) (UniProt O75469); assay: Human pregnane X receptor (PXR) small molecule agonists, qHTS assay (AID 1346982); also: nearly all actives have a fitted effect of over 35% in size
Nuclear receptor subfamily 1 group I member 2 (Homo sapiens), sequence (O75469 whole entry, looked up): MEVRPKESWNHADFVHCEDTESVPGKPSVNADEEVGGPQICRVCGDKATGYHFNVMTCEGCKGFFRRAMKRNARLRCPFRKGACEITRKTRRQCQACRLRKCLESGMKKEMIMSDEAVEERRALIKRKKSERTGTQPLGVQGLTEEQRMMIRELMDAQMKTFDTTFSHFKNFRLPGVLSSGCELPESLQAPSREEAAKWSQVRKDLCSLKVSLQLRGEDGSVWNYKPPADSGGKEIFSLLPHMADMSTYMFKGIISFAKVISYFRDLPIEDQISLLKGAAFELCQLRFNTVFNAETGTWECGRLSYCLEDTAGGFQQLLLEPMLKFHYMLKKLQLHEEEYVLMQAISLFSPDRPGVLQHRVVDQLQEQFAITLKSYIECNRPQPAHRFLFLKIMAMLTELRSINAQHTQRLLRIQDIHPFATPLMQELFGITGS
Method in brief: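 Stable HepG2 line reporting PXR-mediated CYP3A4 expression via luciferase. Treatment: 24 hr with compounds in DMSO at 37 C. Detection: ONE-Glo luminescence.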

[42] = target: Acetylcholinesterase (Homo sapiens) (UniProt P22303); assay: Acetylcholinesterase (AChE) small molecule antagonists: enzyme-based qHTS assay (AID 1347397; calls by dose curve; also: nearly all actives have a fitted effect of over 55% in size); conditions: Potency: AChE enzyme activity inhibition; outcome: AChE enzyme activity inhibition
Acetylcholinesterase (Homo sapiens), sequence (P22303 whole entry, looked up): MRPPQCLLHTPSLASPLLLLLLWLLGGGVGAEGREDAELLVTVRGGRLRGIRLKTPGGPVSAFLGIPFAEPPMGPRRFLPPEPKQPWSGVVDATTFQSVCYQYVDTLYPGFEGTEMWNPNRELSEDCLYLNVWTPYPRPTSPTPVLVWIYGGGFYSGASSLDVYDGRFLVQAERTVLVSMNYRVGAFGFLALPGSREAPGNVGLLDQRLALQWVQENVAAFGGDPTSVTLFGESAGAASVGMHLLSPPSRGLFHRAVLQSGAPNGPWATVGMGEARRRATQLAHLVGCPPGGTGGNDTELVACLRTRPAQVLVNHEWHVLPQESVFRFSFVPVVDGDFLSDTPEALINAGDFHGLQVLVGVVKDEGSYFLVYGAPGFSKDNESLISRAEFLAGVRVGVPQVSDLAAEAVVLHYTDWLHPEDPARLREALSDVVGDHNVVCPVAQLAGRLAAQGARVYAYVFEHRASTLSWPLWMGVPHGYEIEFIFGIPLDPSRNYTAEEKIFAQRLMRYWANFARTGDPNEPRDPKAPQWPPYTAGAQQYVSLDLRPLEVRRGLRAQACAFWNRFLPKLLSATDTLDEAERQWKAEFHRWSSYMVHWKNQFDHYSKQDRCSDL
Method in brief: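 Colorimetric DTNB read-out of thiocholine released from acetylthiocholine by recombinant human AChE (50 mU/mL as dispensed). Compounds were preincubated 30 min at RT before substrate/DTNB addition, with a 10 min RT reaction.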

[43] = target: Acetylcholinesterase (Homo sapiens) (UniProt P22303); assay: Acetylcholinesterase (AChE) small molecule antagonists: fluorescence cell-based qHTS assay (AID 1347398; calls by dose curve; also: nearly all actives have a fitted effect of over 50% in size); conditions: Potency: AChE activity; outcome: AChE activity
Method in brief: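 SH-SY5Y, 2,000 cells/well, attached overnight; cmpd 30 min 37 C; acetylthiocholine/Thiolite Green cocktail 40 min RT; fluorescence Ex/Em 490/520 nm.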

[44] = target: Acetylcholinesterase (Homo sapiens) (UniProt P22303); assay: Acetylcholinesterase (AChE) small molecule antagonists: enzyme-based qHTS assay with human liver microsomes (AID 1347399; calls by dose curve; also: nearly all actives have a fitted effect of over 60% in size); conditions: Potency: qHTS inhibition; outcome: qHTS inhibition
Method in brief: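 Recombinant human AChE (50 mU/mL in the enzyme mix) and human liver microsomes (0.25 mg/mL final) were preincubated with compound and NADPH (0.25 mg/mL final) for 30 min at 37 C. Acetylthiocholine/DTNB was then added; thiocholine was read colorimetrically after 10 min at room temperature.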

Measured: Potency

C[N+]1(C)C2CC(OC(=O)[C@H](CO)c3ccccc3)CC1C1OC12 (stereo partly specified)
inactive: [1] | [2]

NNC(=O)c1ccc(O)cc1
inactive: [1] | [3] | [2] | [4]

O=C(O)/C=C/C(=O)O
inactive: [5] | [6] | [7] | [8] | [9] | [10] | [11] | [12] | [13] | [14] | [15] | [16] | [17] | [18] | [19] | [20] | [21] | [22] | [23] | [24] | [25] | [26] | [27] | [28] | [29] | [30] | [31] | [32] | [33] | [34] | [35] | [36] | [37] | [38] | [39] | [40] | [41] | [42] | [43] | [44]
